Screening data from PubChem BioAssay.
Most compounds without a hit are left out; they make up all but 6.2% or so of the library.
FMDV inh – blocks foot and mouth disease virus. Potency, µM (highest dose often 57.9 µM), for inactives: at the highest dose activity change, negative = inhibition, usual class: inhibitors. FMDV antiviral cell-based qHTS. actives 1.2% (n = 410,000); calls by dose curve; tested in HEK293T cells; also: read-out not given here; potency is read from the fitted curve at half-maximal effect; nearly all actives have a fitted effect of over 45% in size
MARV entry inh – Marburg virus entry inhibition; actives 1.8% (n = 300,000); Marburg virus pseudotyped entry inhibition, cell reporter; Potency, µM (highest dose often 37.8 µM), inactives show top-dose activity change, negative = inhibition, actives largely listed as inhibitors; calls by dose curve; tested in HEK293 cells; also: potency is read from the fitted curve at half-maximal effect
Lassa entry inh – blocks Lassa virus binding to or entry into cells. Lassa virus pseudotype entry inhibition, cell reporter. AID 540256. actives 1.2% (n = 300,000). Potency, µM (top dose mostly 37.9 µM), for inactives: at the highest dose activity change, negative = inhibition, hits mostly inhibitors; calls by dose curve; tested in HEK293 cells; also: potency is read from the fitted curve at half-maximal effect; nearly all actives have a fitted effect of over 50% in size
HCMV antiviral – inhibitors of human cytomegalovirus | HFF cells, HCMV-luciferase reporter, 72 h; hits give low values | actives 4.5% (n = 410,000) | AID 1259415 | activity change, negative = inhibition, % at 57.5 µM; in the data active = activity change below about -60%; inconclusive = no clear call, values can overlap the other calls; inactive = above about -39%
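Steps: HFFs plated, 16 h 37C; compounds added; HCMV-luciferase added to MOI 1 PFU/cell; 72 h 37C; OneGlo reagent, 5 min room temperature; luminescence read, normalized to controls.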
* = called active by the depositor; u = inconclusive; x = not tested or not shown; ! = not confirmed by another sample; [ ] = dose if it differs, or a comment. % is scaled to controls: 0 for no effect and ±100 for the full control effect.

SMILES	FMDV inh	MARV entry inh	Lassa entry inh	HCMV antiviral
Cc1cccc(N2CCN(C(=S)c3ccccc3)CC2)c1	-18.3%	u	-6.5%	-26.9
COc1ccc(C(=O)COC(=O)c2cc(-c3ccccc3)nc3c(C)cccc23)cc1	-9.5%	x	-10.7%[46.1 µM]	-5.1
O=C(Nc1ccc(F)cc1)c1ccc(Cn2nc(N3CCN(c4ccccc4)CC3)ccc2=O)o1	u	x	u	-61.9*
Cc1ccc(CNC(=O)Cn2c(SCC(=O)Nc3ccc(F)cc3)nc3ccccc32)cc1	-12.7%	x	u	-92.9*
CNC(=O)c1sc(N2N=C3/C(=C\c4ccccc4)CCCC3C2c2ccccc2)nc1C (stereo not given)	31.6µM*	u	u	-28.3
CCOC(=O)C(Cc1c[nH]c2ccccc12)NC(=O)COc1ccc(Cl)c(C)c1 (stereo not given)	0.1%	x	u	43.7
COc1cccc(CC2(CO)CCN(Cc3cnc(N4CCOCC4)s3)CC2)c1	u	u	14.3%[46.1 µM]	-23.5
COc1ccc2nc(C)cc(Sc3nc4ccccc4s3)c2c1	15.8µM*	u	15.8µM*	-98.6*
Cc1nnc(SCc2ccc(Cl)cc2)c2cc3occc3n12	u	x	-3.8%[46.1 µM]	-6.8
COc1ccc(CN(C)C(=O)/C=C/c2ccc(S(=O)(=O)N3CCCCCC3)cc2)cc1	u	u	5.01µM*	u
CSc1cnc2c(=O)n(C)c(=O)[nH]c2n1	-18.4%	6.3%	2.1%	95.8
NS(=O)(=O)c1ccc(CCNc2nc(CN3CCCCC3)nc3sc4c(c23)CCC4)cc1	-13.9%	20.6µM*	-20.6%	-10.9
CN(C)c1ccc(Nc2ncnc3ccc(Br)cc23)cc1	5.5%	x	x	-76.1*
O=C1CC(c2ccccc2F)c2cc3c(cc2N1)CCC3 (stereo not given)	u	u	-11.5%	-33.7
CCN(CC)CCn1c2c(c(SCC(=O)Nc3ccc(C)c(F)c3)nc1=O)CCC2	-23.1%	15.7%	-19.3%	-98.6*
CC(C)(C)S(=O)N1Cc2cc(C(=O)NCC(F)(F)F)nc(-c3cccc(-c4cccc(F)c4)c3)c2[C@@H]1CCO (stereo not given in full)	-22.6%	x	x	-76.8*
O=C(c1cccc(S(=O)(=O)Nc2cccc(C(F)(F)F)c2)c1)N1CCOCC1	8.8%	-0.9%[46.1 µM]	18.5%	-26.7
CCCC12C(=O)C(C)(C(c3ccccc3)=C1c1ccccc1)C1C(=O)N(c3ccc(C)cc3)C(=O)C12 (stereo not given)	u	u	u	-86.6*
CC(=O)Nc1ccc(CC(=O)NCCC(c2ccccc2)c2ccccc2)cc1	-0.4%	u	0.891µM*	-19.9
Cc1ccc(NC(=O)C2CCN(c3nc4ccccc4nc3C(F)(F)F)CC2)cc1C	-18.8%	x	16.8%[46.1 µM]	1.3
CCCN1CCN(c2ncnc3sc(C(=O)Nc4ccc(C(C)C)cc4)c(C)c23)CC1	u	x	15.3%[46.1 µM]	-5.0
COc1ccccc1NC(=O)Nc1nc(-c2cccnc2)nc2ccccc12	-1.8%	7.08µM*	x	x
CCOc1cccc2cc(C(=O)N3CCc4ccccc43)c(=O)oc12	50.3%	27.1%	7.6%	25.5
O=C1NC(c2cccc3ccccc23)Nc2ccccc21 (stereo not given)	5.3%	u	u	-69.0*
C[C@]12CC(O)C3C(CCC4=CC(=O)CC[C@@]43C)C1CCC2c1csc(-c2ccccc2)n1 (stereo not given in full)	-20.0%	x	x	-75.8*
SMILES	FMDV inh	MARV entry inh	Lassa entry inh	HCMV antiviral
O=C1c2ccccc2C(=O)N1CCCC[C@]12Cc3ccccc3[C@H](O1)c1c(c3ccccc3oc1=O)O2	x	-29.2%[14.2 µM]	x	x
Cn1cccc1/C=N/n1c(-c2ccc(C(C)(C)C)cc2)n[nH]c1=S	-19.6%	u	10µM*	u
COc1ccc(CCNC(=O)c2cccc(S(=O)(=O)NC(C)c3ccccc3)c2)cc1 (stereo not given)	-6.2%	x	x	-10.8
C[C@@H]1CN([C@@H](C)CO)C(=O)CCCn2nncc2CO[C@@H]1CN(C)C(=O)C1CC1	x	x	x	7.1
CC(=O)Nc1ccc(C)cc1NC(C)=O	-4.9%	21.4%[46.1 µM]	0.9%	-2.4
Cc1ccc(C(=O)c2cc([N+](=O)[O-])ccc2N2CC(C)OC(C)C2)cc1 (stereo not given)	15.1%	x	x	-14.7
Cc1sc2nc(CN(C(=O)c3cccs3)C3CCCC3)[nH]c(=O)c2c1C	u	u	-7.4%	-33.6
C[C@H]1CCCCO[C@H](CN(C)CC2CCCCC2)[C@@H](C)CN([C@@H](C)CO)C(=O)c2cc(NS(=O)(=O)c3ccccc3)ccc2O1	-2.0%	x	x	-62.9*
Cc1ccc(N=Nc2ccc(C)cc2NC(=O)Nc2ccccc2F)cc1	43.9%	x	x	-67.1*
O=[N+]([O-])c1cccc2c[nH]nc12	8.6%	-22.3%	x	x
Cc1ccc2nc(NC(=O)CCCC(=O)O)sc2c1	7.94µM*	x	x	u
